# Rows were chosen to be rich in hits. Some 2.4% of all compounds tested hit in one or more screens of this group.
# TMEM16A inh: blocks the mouse calcium-activated chloride channel TMEM16A; HEK293 TMEM16A/YFP iodide influx fluorescence, ionomycin; normalized B-score (activity score, 25-100; higher = stronger inhibition) at 10 µM; 1.2% of 310,000 active;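 active = ratio plate-corrected score three or more library SD toward inhibition, starting fluorescence score within five deviations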;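 note: score derived from kinetic fluorescence span divided by baseline fluorescence per well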
# ANO1 activ: activates or potentiates the mouse TMEM16A chloride channel; Q8BHY3; HEK293 TMEM16A/YFP-H148Q/I152L, iodide quench fluorescence; hits give low values; B-score at 10 µM; 0.3% of 340,000 active; AID 623877;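 active = fluorescence-ratio B-score plate-corrected deviation score at least 3 library SD below zero, with starting fluorescence score within 5 deviations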;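 note: channel opened by trigger with iodide after compound preincubation; score built on the fluorescence ratio of max minus min over baseline; more negative score means more quench and so TMEM16A activation or potentiation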
# CHT block: human CHT choline transport inhibition. Q9GZV3. CHT-expressing cells, membrane potential dye, choline response; hits give low values. B-score at 10 µM. 0.86% of 310,000 active;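 active = B-score over 3 SD under the library average, and starting fluorescence ratio not unusually high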;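 note: choline stimulus applied at its EC90 after an EC20 pre-addition; B-score computed on integrated fluorescence ratio after choline addition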
# CHT allo act: allosteric activators of human choline transporter CHT | AID 488977 | B-score at 10 µM | Q9GZV3 | CHT-expressing cells, membrane potential dye, choline EC20; hits give high values; LV-AA mutant CHT in HEK293 cells | 0.49% of 310,000 active;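 active = initial fluorescence not abnormally high and integrated response B-score, plate-corrected, over 3 SD above library mean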
# TMEM16A reconf: TMEM16A (mouse) chloride channel inhibition, re-confirmation; shares compounds with TMEM16A inh; 39% of 2,300 active; AID 652189; HEK293 TMEM16A/YFP-H148Q, iodide quench fluorescence; ionomycin added to raise cell calcium; inhibition, % at 10 µM;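 active = mean duplicate percent inhibition, scaled so buffer wells are 0 and the reference blocker 100, over three buffer SD above buffer mean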
# HEK293 Ca mobil: calcium mobilization counter-screen hit for TMEM16A inhibitor series. shares compounds with TMEM16A inh. TMEM16A/YFP HEK293, Fluo4 calcium mobilization. calcium response (% of ionomycin), % at 10 µM. 2% of 2,300 active. AID 652231;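 active = duplicate-averaged calcium signal over 20% of the ionomycin maximum, relative to buffer baseline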;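 note: each well's signal is peak minus trough fluorescence divided by its pre-addition baseline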
# YFP-HEK293 quench: acts in parental YFP-HEK293 cells lacking TMEM16A, counter-screen; shares compounds with TMEM16A inh; iodide YFP quench, ionomycin; AID 652233; YFP ratio F(max-min)/F0 at 10 µM; 2,300 tested, under 10 active;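 active = yellow fluorescent protein signal ratio exceeding the buffer control mean by over 5 SD of those controls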;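 note: ratio is mean of duplicate wells from kinetic YFP trace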
# ClC-1 rat inh: blocks the rat ClC-1 voltage-dependent chloride channel | shares compounds with TMEM16A inh | ratio percent, % at 10 µM | 2,300 tested, under 10 active | CHO ClC-1-YFP, iodide influx fluorescence quench; iodide control reads 0, buffer control 100;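 active = duplicate-mean ratio percent above the mean of iodide-only control wells, which defines zero, plus 5 of their SD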;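 note: higher percent means stronger block of ClC-1 iodide influx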
# Target sequence (P35524 whole entry, looked up): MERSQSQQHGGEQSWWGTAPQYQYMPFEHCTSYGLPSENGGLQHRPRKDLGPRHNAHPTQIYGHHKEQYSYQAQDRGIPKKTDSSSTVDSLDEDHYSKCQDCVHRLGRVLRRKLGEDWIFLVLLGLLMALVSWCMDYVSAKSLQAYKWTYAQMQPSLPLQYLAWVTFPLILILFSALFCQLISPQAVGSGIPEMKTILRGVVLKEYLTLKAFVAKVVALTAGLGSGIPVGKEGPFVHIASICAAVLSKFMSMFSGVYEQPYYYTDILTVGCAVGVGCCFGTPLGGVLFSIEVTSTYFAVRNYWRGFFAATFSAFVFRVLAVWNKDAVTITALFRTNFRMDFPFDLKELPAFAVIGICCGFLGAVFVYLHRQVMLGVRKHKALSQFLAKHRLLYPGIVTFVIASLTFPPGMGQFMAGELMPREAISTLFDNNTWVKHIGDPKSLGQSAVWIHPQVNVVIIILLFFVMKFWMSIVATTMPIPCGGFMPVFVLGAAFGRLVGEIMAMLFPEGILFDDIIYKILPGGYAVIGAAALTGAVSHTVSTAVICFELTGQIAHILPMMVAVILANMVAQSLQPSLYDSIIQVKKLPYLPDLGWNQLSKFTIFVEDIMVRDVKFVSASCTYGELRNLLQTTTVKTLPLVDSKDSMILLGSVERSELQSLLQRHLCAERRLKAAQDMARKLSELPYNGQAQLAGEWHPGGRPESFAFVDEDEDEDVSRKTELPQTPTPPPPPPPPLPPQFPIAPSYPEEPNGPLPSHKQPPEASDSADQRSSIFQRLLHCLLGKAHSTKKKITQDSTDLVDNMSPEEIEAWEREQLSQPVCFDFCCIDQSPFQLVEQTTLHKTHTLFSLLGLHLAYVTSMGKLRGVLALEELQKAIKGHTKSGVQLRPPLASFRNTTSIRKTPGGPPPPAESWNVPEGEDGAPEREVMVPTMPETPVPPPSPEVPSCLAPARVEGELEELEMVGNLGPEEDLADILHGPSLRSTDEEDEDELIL
# Hits are given with their value; . = inactive; / = no result given.
SMILES,TMEM16A inh,ANO1 activ,CHT block,CHT allo act,TMEM16A reconf,HEK293 Ca mobil,YFP-HEK293 quench,ClC-1 rat inh
CN(c1ccc(C(=O)N2CCCCCC2)cc1)S(=O)(=O)c1ccccc1,/,.,/,/,/,/,/,/
N#C/C(=C(/O)COc1ccccc1)c1nc2ccccc2s1,.,.,.,.,/,/,/,/
Cc1ccc2[nH]c3c(N4CCc5ccccc5C4)ncnc3c2c1,25,.,.,.,30%,.,.,.
CC(C)CCN1CCN(Cc2cccn2-c2nccs2)CC1CCO (configuration not stated),.,.,.,.,/,/,/,/
CC1=C(C(N)=O)C(c2ccncc2)n2nc(-c3ccccc3Cl)nc2N1 (configuration not stated),100,.,.,.,.,.,.,.
Cc1ccc(CSCc2nc3ccccc3[nH]2)cc1,/,.,/,/,/,/,/,/
Cc1cc(F)ccc1S(=O)(=O)Nc1ccccc1C(=O)Nc1ccccc1N1CCOCC1,25,.,.,.,.,.,.,.
CCCCCn1c(CN2CCN(c3cccc(Cl)c3)CC2)nc2c1c(=O)n(C)c(=O)n2C,.,.,.,.,/,/,/,/
O=C(O)c1ccc2c(=O)n(Cc3ccccc3)c(SCc3ccc([N+](=O)[O-])cc3)nc2c1,25,.,.,.,19%,.,.,.
CC(C)C(C)(C#N)NC(=O)CSc1ncnc2sc(-c3ccccc3)cc12 (configuration not stated),25,.,.,.,.,.,.,.
Cc1cccc2nc(CSc3ncccc3C(=O)O)cn12,.,.,.,.,/,/,/,/
CC(C)OC(=O)C1C2C=CC3(CN(Cc4cccs4)C(=O)C13)O2 (configuration not stated),100,.,.,.,.,.,.,.
Clc1ccc(OCCSCc2nc3ccccc3[nH]2)cc1,100,.,.,.,20.5%,.,.,.
Cc1cc(=O)[nH]c(N/N=C/c2c(C)nn(-c3ccccc3)c2Cl)n1,.,.,.,.,/,/,/,/
CC(CCC(=O)NN)C1CCC2C3CCC4CC(O)CCC4(C)C3CCC12C (configuration not stated),/,.,/,/,/,/,/,/
CCCc1cc(=O)n2[nH]cc(-c3ccc(Cl)cc3)c2n1,100,.,.,.,.,.,.,.
Cc1[nH]c(N=Nc2ccccc2)nc1N=Nc1ccccc1,100,.,.,.,.,.,.,.
Cc1ccc(NC(=O)COc2coc(CN3CCN(Cc4ccccc4)CC3)cc2=O)cc1,25,.,.,.,.,.,.,.
CCOc1cc(CNc2ccc(Br)cc2)cc(Br)c1OCC(=O)NC(C)(C)C,.,.,.,.,/,/,/,/
COc1ccc(CCNS(=O)(=O)c2ccc(OC)cc2)cc1,25,.,.,.,.,.,.,.
COc1cccc(OC)c1C(=O)Nc1cc(Cl)ccc1N1CCOCC1,.,.,.,.,.,.,.,.
O=C(CN1CCN(S(=O)(=O)/C=C/c2ccccc2)CC1)Nc1ccccc1N1CCOCC1,.,.,.,.,/,/,/,/
CN(Cc1cccs1)C(=O)COc1cccc2c1OC(C)(C)C2,/,.,/,/,/,/,/,/
O=C(NC1CCCC1)C1CCN(c2nccs2)CC1,.,.,.,.,/,/,/,/
CCCCn1c(SCc2ccc(C(=O)OC)o2)nc2cc(S(N)(=O)=O)ccc21,25,.,.,.,18.5%,.,.,.
SMILES,TMEM16A inh,ANO1 activ,CHT block,CHT allo act,TMEM16A reconf,HEK293 Ca mobil,YFP-HEK293 quench,ClC-1 rat inh
COc1ccc(NC(=O)CN2CCCN(S(=O)(=O)c3ccc(F)cc3)CC2)cc1,.,.,.,.,/,/,/,/
CCOc1c2ccc(C(=O)NCCc3cccs3)cc2nn1CC,.,.,.,.,/,/,/,/
COc1ccccc1C/C(N)=N/OC(=O)/C=C/c1ccccc1,.,.,.,.,/,/,/,/
CCc1nc(CNC(=O)C2CCC(=O)N(Cc3cccc(OC)c3)C2)no1 (configuration not stated),.,.,.,.,/,/,/,/
Cc1ccc(C(C)NC(=O)c2c(C)noc2C)cc1C (configuration not stated),25,.,.,.,.,.,.,.
NC(=S)Nc1ccc2cc[nH]c2c1,.,.,.,.,/,/,/,/
Cc1[nH]n(-c2ccccc2)c(=O)c1C(=O)c1ccccc1,.,.,.,.,/,/,/,/
CC(Oc1ccc(Cl)cc1)c1ccnn1S(=O)(=O)c1ccccc1 (configuration not stated),100,.,.,.,32%,.,.,.
O=C(CCc1nc2ccccc2c(=O)[nH]1)NCCN1C(=O)S/C(=C\c2ccc(Cl)cc2Cl)C1=O,25,.,.,.,.,.,.,.
Cc1nc2cc(-c3cccc(F)c3)nn2c(C)c1CCC(=O)NC(C)c1ccc2c(c1)OCCO2 (configuration not stated),.,.,.,.,/,/,/,/
CC1=CC(C)(C)N(S(=O)(=O)c2ccc(F)cc2)c2ccccc21,25,.,.,.,.,.,.,.
CC(C)c1ccc(S(=O)(=O)c2n[nH]n3c2nc(=O)c2ccccc23)cc1,.,.,.,.,/,/,/,/
CCOC(=O)c1ccccc1NC(=O)CSc1nnnn1C1CCCCC1,100,.,.,.,.,.,.,.
COc1cc(NC(=O)COc2cc(O)c3c(c2)OC(C)(C)CC3=O)cc(OC)c1OC,100,.,.,.,20.5%,.,.,.
O=C1c2cccnc2-c2ncccc21,.,.,.,.,/,/,/,/
Cc1ccc(NCCc2ccc(C)nc2)cc1,.,.,.,.,/,/,/,/
O=C(Nc1nc(-c2ccc(S(=O)(=O)N3CCOCC3)cc2)cs1)c1ccccc1,.,.,.,.,/,/,/,/
CC1Cc2ccccc2N1CC(=O)Nc1ccc(S(=O)(=O)N(C)C)cc1 (configuration not stated),.,.,.,.,/,/,/,/
FC(F)(F)c1nnc(Nc2ccc(Cl)cc2)s1,.,.,.,.,/,/,/,/
Cc1onc(-c2ccccc2Cl)c1C(=O)Nc1cccc(-c2cn3cccnc3n2)c1,25,.,.,.,.,.,.,.
Cc1cccc(N2CCN(C(=O)CCC(=O)N3CC(C)Oc4ccccc43)CC2)c1C (configuration not stated),25,.,.,.,.,.,.,.
CNC(=S)N1N=C(c2ccc(OC)cc2)CC1c1ccccc1Cl (configuration not stated),25,.,.,.,45%,.,.,.
CCC(C)(c1nnnn1-c1c(C)cccc1C)N(N=O)c1cccc(C(F)(F)F)c1 (configuration not stated),.,.,.,.,/,/,/,/

# Screening results from PubChem BioAssay.
